{"source": "PubChem BioAssay AID588856", "about": "(National Center for Advancing Translational Sciences (NCATS), 2011)", "note": "The whole screen tested about 410,000 compounds, of which about 3,100 (0.76%) were called active. The sample holds actives, similar compounds and a random draw of the others, so the mix is not that of the screen. Unmarked numbers belong to inactive results. Calls come from the whole dose curve; as a rule, active = well fitted cell-killing curve with a large enough effect; inactive = no such curve, though single readings can be large or run the other way. Potency is the fitted concentration of half-maximal effect.", "data": [{"test": "qHTS for Inhibitors of TGF-b: Cytotox Counterscreen", "settings": "HepG2 CAGA-GFP viability, ATP luminescence, 18 h; series mostly up to 46.1 µM; activity change, negative = cytotoxicity: at the top concentration", "method_in_brief": "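CellTiter-Glo luminescence gave cytotoxicity after 18 hours at 37 degrees C. The cells were HepG2 CAGA-GFP in 1% FBS DMEM, stimulated with 500 pg/mL TGF-beta after compound addition. %Activity was normalised to no-cell wells (complete cell-killing) and DMSO (no toxicity), and curves were fitted and classified.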", "units": {"activity change, negative = cytotoxicity": "%"}, "values": [{"smiles": "COc1cccc(CNC(=O)C(=O)NCC(c2cccs2)S(=O)(=O)c2ccccc2)c1", "note": "(stereo not given)", "activity change, negative = cytotoxicity": -3.22}, {"smiles": "COc1ccccc1CNC(=O)CS(=O)(=O)c1cccc2nsnc12", "activity change, negative = cytotoxicity": -0.638}, {"smiles": "N#Cc1ccc[n+](CC(=O)c2ccc(O)c(O)c2)c1", "activity change, negative = cytotoxicity": -0.0707}, {"smiles": "CC1CCC2(CC1)N=C(c1ccccc1)C(=O)N2CC(=O)Nc1ccc(F)c(Cl)c1", "note": "(stereo not given)", "activity change, negative = cytotoxicity": -29.1}, {"smiles": "CCCSC(=S)NC1CCS(=O)(=O)C1", "note": "(stereo not given)", "Potency": "11.2 µM (active)"}, {"smiles": "O=[N+]([O-])c1ccc(/C=C/c2ccc3cccnc3c2)cc1", "activity change, negative = cytotoxicity": -53.7}, {"smiles": "CC1(C)CC(=O)c2cc(C(=O)NCc3ccccc3)c(=O)[nH]c2C1", "activity change, negative = cytotoxicity": -16.3}, {"smiles": "CSc1ccc(CCNC(=O)c2cc(C)nc3c2c(C)nn3-c2cccc(F)c2)cc1", "activity change, negative = cytotoxicity": -6.92}, {"smiles": "Cc1ccc2oc(C(=O)Nc3ccc(S(=O)(=O)N4CCCCCC4)cc3)cc(=O)c2c1", "activity change, negative = cytotoxicity": 4.11}, {"smiles": "O=C1C=CC(=O)N1c1ccc(N2CCCCC2)cc1", "Potency": "17.8 µM (active)"}, {"smiles": "NC(N)=N/N=C/c1ccc(OCc2ccc(Cl)cc2Cl)cc1", "Potency": "14.1 µM (active)"}, {"smiles": "O=C(NCCc1ccccc1)c1cnc2sc(N3CCCC3)nn2c1=O", "activity change, negative = cytotoxicity": -6.52}, {"smiles": "OC(CBr)C[n+]1cccc2cc(Br)ccc21", "note": "(stereo not given)", "activity change, negative = cytotoxicity": -28.1}, {"smiles": "Cc1c(C)n(Cc2ccc(Cl)cc2)c2ccc(C(=O)N3CCN(c4ccccc4F)CC3)cc12", "activity change, negative = cytotoxicity": -37.6}, {"smiles": "COc1ccc(C(=O)NCC(=O)N/N=C/c2ccc([N+](=O)[O-])s2)cc1OC", "Potency": "11.2 µM (active)"}, {"smiles": "COC(=O)c1ccc(-c2noc(CN(Cc3ccccn3)CC3CCCO3)n2)cc1", "note": "(stereo not given)", "activity change, negative = cytotoxicity": -4.4}, {"smiles": "Cc1nnc(N2CCCC(C(=O)NCCN(C)C)C2)c2nn(-c3ccccc3)c(C)c12", "note": "(stereo not given)", "activity change, negative = cytotoxicity": -5.42}, {"smiles": "ClC/C=C/C[n+]1ccccc1Cl", "activity change, negative = cytotoxicity": -6.94}, {"smiles": "COc1ccc(CNC(=O)C2=Cc3cccc(OC)c3OC2)cc1OC", "activity change, negative = cytotoxicity": 6.48}, {"smiles": "CN(C)c1cccc2ccccc12", "activity change, negative = cytotoxicity": -0.939}, {"smiles": "CCCCNC(=O)C1CCCN(c2nnc(C)c3c(C)n(-c4ccc(Cl)cc4)nc23)C1", "note": "(stereo not given)", "activity change, negative = cytotoxicity": -16.2}, {"smiles": "COc1ccc(CN2CCC(=O)c3ccccc3S2(=O)=O)cc1", "activity change, negative = cytotoxicity": 2.5}, {"smiles": "CCN(CC)S(=O)(=O)c1ccc(N2CCCC2)c(NC(=O)c2ccc([N+](=O)[O-])o2)c1", "activity change, negative = cytotoxicity": -82.1}, {"smiles": "Cc1ccc(N(Cc2cc(=O)[nH]c3ccccc23)C(=O)CCl)cc1", "Potency": "17.8 µM (active)"}, {"smiles": "Cc1onc(-c2ccc(F)cc2F)c1C(=O)Nc1cccc(C(F)(F)F)c1", "activity change, negative = cytotoxicity": -16.8}, {"smiles": "Cc1ccc(CNC(=O)CCc2c(C)nn(-c3ccc(N4CCCC4)nn3)c2C)cc1", "activity change, negative = cytotoxicity": -31.6}, {"smiles": "Cc1ccccc1NCC(=O)N/N=C\\c1ccc([N+](=O)[O-])s1", "Potency": "11.2 µM (active)"}, {"smiles": "O=C(c1ccco1)n1nc(-c2ccc(Cl)cc2)nc1NCc1ccccc1", "activity change, negative = cytotoxicity": -7.44}, {"smiles": "CCOC(=O)c1ccc(NC(=O)CC2C(=O)N(c3ccccc3)C(=O)N2Cc2cccs2)cc1", "note": "(stereo not given)", "activity change, negative = cytotoxicity": -9.2}, {"smiles": "Nc1ncnc2nnsc12", "activity change, negative = cytotoxicity": -3.62}, {"smiles": "Cc1cc(C)cc(OC(C)C(=O)Nc2nc3c(s2)CCCC3)c1", "note": "(stereo not given)", "activity change, negative = cytotoxicity": -21.1}, {"smiles": "O=C(Nc1ccc2c(c1)OCO2)c1cc(-c2cccc(Cl)c2)on1", "activity change, negative = cytotoxicity": 0.272}, {"smiles": "O=C(c1ccco1)N(Cc1cccs1)c1ccc(O)cc1", "activity change, negative = cytotoxicity": -6.33}, {"smiles": "OCCNc1ncnc2oc(-c3ccco3)c(-c3ccco3)c12", "activity change, negative = cytotoxicity": -6.83}, {"smiles": "Cc1cc2nc(-c3ccc(NC(=O)c4cc5ccccc5o4)cc3)oc2cc1C", "activity change, negative = cytotoxicity": -1.43}, {"smiles": "Cc1ccc(NC(=O)c2nc(S(=O)(=O)Cc3cccc(C)c3)ncc2Cl)cc1", "Potency": "7.08 µM (active)"}, {"smiles": "CCOC(=O)CSc1nc2c(c(=O)n(Cc3ccccc3Cl)c(=O)n2C)n1C", "activity change, negative = cytotoxicity": -17.5}, {"smiles": "O=C(c1ccc2ccccc2n1)N1CCN(c2ccccc2Cl)CC1", "activity change, negative = cytotoxicity": -2.3}, {"smiles": "CCCN(CCC)CCCNC(=O)Cn1ncc2c3ccccc3n(Cc3ccccc3)c2c1=O", "activity change, negative = cytotoxicity": -15.3}, {"smiles": "CCCOc1ccc(NC(=O)CC2C(=O)N(c3ccccc3)C(=O)N2Cc2ccco2)cc1", "note": "(stereo not given)", "activity change, negative = cytotoxicity": -38.4}, {"smiles": "CCOc1ccc(N(CC)C(=O)C2CCN(S(=O)(=O)c3cccc4nonc34)CC2)cc1", "activity change, negative = cytotoxicity": 0.639}, {"smiles": "O=C(COc1cccc(F)c1)Oc1ccc(C(=O)c2ccccc2)cc1", "activity change, negative = cytotoxicity": 0.557}, {"smiles": "COC(=O)c1ccc(-c2nc3cc(NC(C)=O)ccc3o2)cc1", "activity change, negative = cytotoxicity": -1.18}, {"smiles": "CCOC(=O)/C(=C\\c1ccc([N+](=O)[O-])cc1)C(=O)c1cc(C(C)=O)c(Nc2ccccc2)s1", "Potency": "5.01 µM (active)"}, {"smiles": "CCOC(=O)Cn1c(=O)n(-c2ccccc2OC)c2nc(-c3cccc(F)c3)nc(C(N)=O)c21", "activity change, negative = cytotoxicity": 0.0444}, {"smiles": "O=C(Nc1nc2ccc(F)cc2s1)c1nc(SCc2ccccc2F)ncc1Cl", "activity change, negative = cytotoxicity": 5.82}, {"smiles": "CCOc1ccc2nc(N3CCC(C(=O)Nc4cc(C)ccc4C)CC3)sc2c1", "activity change, negative = cytotoxicity": -20.6}, {"smiles": "COC(=O)c1cc(C)sc1NC(=O)CC1Nc2ccccc2NC1=O", "note": "(stereo not given)", "activity change, negative = cytotoxicity": -1.34}, {"smiles": "CN1c2ccc(C=O)c3c(C=O)ccc(c23)N(C)C1(C)C", "Potency": "11.2 µM (active)"}, {"smiles": "Fc1ccc(CSc2nc(NCc3ccccc3)c3ccccc3n2)cc1", "activity change, negative = cytotoxicity": -63.2}]}]}
